Sampled rows, rich in hits. Any-hit rate of the full collection: about 2.4%.
D2 ag-1 = agonists of human D2 dopamine receptor; P14416; HEK293 T-REx D2 cells, calcium flux agonist mode; activation, % at 2 µM; 0.53% of 340,000 active; AID 485358;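 active = activation over 3 SD above normal in the single-dose calcium agonist read, cut at about 30% in these data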; note: 0% is about no effect
Target sequence (P14416 whole entry, looked up): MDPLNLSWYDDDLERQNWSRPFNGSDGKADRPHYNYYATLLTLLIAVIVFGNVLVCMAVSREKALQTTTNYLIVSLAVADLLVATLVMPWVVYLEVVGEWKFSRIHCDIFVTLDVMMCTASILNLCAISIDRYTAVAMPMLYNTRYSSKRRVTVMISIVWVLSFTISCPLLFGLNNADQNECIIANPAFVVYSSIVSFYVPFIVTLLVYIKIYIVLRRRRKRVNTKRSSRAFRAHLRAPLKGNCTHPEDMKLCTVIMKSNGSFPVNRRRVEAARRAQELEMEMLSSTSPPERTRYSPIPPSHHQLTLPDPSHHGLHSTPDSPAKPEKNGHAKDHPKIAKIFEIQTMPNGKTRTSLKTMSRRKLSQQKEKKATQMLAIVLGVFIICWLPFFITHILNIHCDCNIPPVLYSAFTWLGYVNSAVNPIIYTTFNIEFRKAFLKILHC
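Agonism scored from kinetic calcium signal (1 read/sec, 180 s) following compound pin transfer, after a 10 s baseline. Cells: HEK293 Trex line expressing inducible D2 receptor coupled to calcium, dye-loaded after overnight culture at 30 C.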
D2 ag-2 = agonists of human D2 dopamine receptor (beta-arrestin); P14416; DiscoveRx PathHunter D2 beta-arrestin, luminescence, 90 min; 100% = 57 uM dopamine signal; activation, % (test concentration not listed); 0.084% of 360,000 active; AID 624465; in the data active = activation above about 40%; inconclusive = between about 15% and that limit
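DiscoveRx PathHunter D2 beta-arrestin cells (2,100/well) attached overnight, then compound-stimulated 90 min at 37 C in HBSS/10 mM HEPES/0.1% Tween-20 buffer; beta-galactosidase complementation read by luminescence after 1 h at ambient temperature. Dopamine 57 uM final (EC100) as control.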
D2 antagonist = antagonists of human D2 dopamine receptor | P14416 | HEK293 TREx D2 cells, calcium flux, dopamine EC80 | inhibition, % at 10 µM | 2% of 340,000 active | AID 485344; in the data active = inhibition above about 30%; inactive = below that, where a call was filed; note: 0% is about no effect
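In this primary screen, negative modulation is detected by tracking calcium flux after an EC80 dopamine challenge in inducible HEK293 T-REx D2 cells preexposed to test compound for 180 s.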
D2 PAM-1 = positively modulates the human D2 dopamine receptor allosterically | potentiation, % at 10 µM | P14416 | 0.34% of 340,000 active | HEK293 T-REx D2, calcium flux, EC20 dopamine potentiation | AID 485347;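 active = potentiation over 3 SD above the plate norm, cut at about 30% in these data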; note: 0% is about no effect
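Tetracycline-induced HEK293 T-REx cells force-coupled to calcium signalling expressed D2; compounds were pin-added after a 10 s baseline, read kinetically 180 s, then an EC20 dopamine challenge followed with a further 180 s calcium read.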
D2 PAM-2 = positive allosteric modulators of human D2 dopamine receptor; AID 624464; potentiation, % (concentration not given with the values); DiscoveRx D2 beta-arrestin cells, luminescence, 90 min; 100% = 57 uM dopamine signal; 0.23% of 360,000 active; P14416; in the data active = potentiation above about 50%; inconclusive = mostly about 30% to 49%
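PathHunter D2 cells, attached overnight at 37 deg C, received compound in DMSO plus dopamine at EC20 (50 nM final) for 90 min at 37 deg C. Beta-arrestin recruitment was read as luminescence after 1 h with detection reagent at ambient temperature.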
* hit, by the source's call; u = inconclusive; x = no result shown.

SMILES	D2 ag-1	D2 ag-2	D2 antagonist	D2 PAM-1	D2 PAM-2
CCCc1cc(=O)n2nc(N3CCC(C(=O)Nc4c(F)c(F)c(F)c(F)c4F)CC3)sc2n1	0.5	2.6	37.5*	-1.4	-4.4
Cc1cccc(/C=N/NC(=O)c2cc3c(s2)-c2ccccc2CC3)c1	0.9	0.4	31.8*	14.2	-0.4
COc1ccc(C(C)=O)cc1COC(=O)CSC(C)C(=O)Nc1cc(C)on1 (stereo unspecified)	0.2	-2.8	1.5	3.0	3.5
CN1C=CC(=C[N+](=O)[O-])N(C)C1=O	x	-1.8	x	x	-1.1
CC(NCC(=O)Nc1cc(S(=O)(=O)N2CCOCC2)ccc1Cl)c1ccc(Cl)cc1Cl (stereo unspecified)	0.7	-3.8	-6.0	-5.3	4.8
CC(NC(=O)C1CCCN1C(=O)OC(C)(C)C)C(=O)OCc1ccccc1 (stereo unspecified)	x	-5.2	x	x	0.5
COc1ccc(-n2ccn(Cc3ccc(C)cc3)c(=O)c2=O)cc1OC	0.1	x	x	-7.4	x
CCN1C(=O)CSc2ccc(C(=O)NCCCN3CCOCC3)cc21	35.3*	-1.9	-1.4	-7.4	-10.3
Cc1[nH]c2ccccc2c1C(=O)CN1CCN(C2CCCCC2)CC1	-0.5	x	58.2*	-42.6	x
Cc1ccc(-c2nnc(N(C)C(=O)c3cccnc3)s2)cc1	0.3	3.3	3.6	37.6*	12.2
CC(Sc1nc(-c2ccccc2)cc(C(F)(F)F)n1)C(=O)O (stereo unspecified)	-0.6	-2.5	3.9	17.7	-5.2
Nc1cc([N+](=O)[O-])ccc1Nc1ccccc1	0.1	-7.5	2.4	16.0	-7.3
Cc1ccc(/C=N\NC(=O)c2ccc3c(c2)OCO3)o1	0.3	-0.5	32.0*	-24.2	-15.8
CCC(=O)N(CCC1(C(C)C)CCOC(C)(C)C1)Cc1ccco1 (stereo unspecified)	0.8	-1.9	-18.1	1.1	-10.0
Cc1ccc(S(=O)(=O)N2CCN(CC(=O)N3CCOCC3)CC2)cc1	-0.1	-8.5	-6.5	10.0	-2.9
CCOC(=O)c1cc2c(c(CSc3nc4ccccc4c(=O)n3Cc3ccco3)c1)OCOC2	0.6	-2.5	30.7*	0.0	-1.7
CN(C)S(=O)(=O)c1cccc(NC(=O)c2ccc(OC(F)(F)F)cc2)c1	-0.5	0.6	46.3*	-23.6	-31.4
Cc1ccc(C(NC(=O)c2ccccc2S(C)(=O)=O)c2ccccc2)cc1 (stereo unspecified)	-0.6	-0.9	-17.4	34.2*	-4.6
Cc1ccc(N2CCN(CC(O)COc3cccc4ccccc34)CC2)cc1 (stereo unspecified)	-2.0	8.8	-28.5	-18.5	-50.0
Cc1c(Cl)c(C(F)(F)F)nn1CC(=O)NCc1ccco1	2.1	0.2	39.9*	x	-8.0
CCOc1ccc(CCNC(=O)CCCc2nnc3n(CC)c(=O)c4sccc4n23)cc1OCC	-0.4	x	x	-1.5	x
O=C(Nc1ccccc1C(=O)NC1CC1)c1ccc([N+](=O)[O-])o1	0.3	u	-3.1	15.6	58.7*
CCn1c(=O)cc(SCC(=O)NCCCN2CCN(c3ccc(F)cc3)CC2)c2ccccc21	27.4	4.9	65.8*	-26.4	-14.9
CCN(CC)CCSc1nnc2c3cc(F)ccc3n(Cc3ccccc3)c2n1	-1.8	0.3	-26.6	-17.8	-18.3
CS(=O)(=O)c1ccccc1C(=O)Nc1ccccc1Cc1ccccc1	0.5	1.4	-13.7	-6.6	-0.6
SMILES	D2 ag-1	D2 ag-2	D2 antagonist	D2 PAM-1	D2 PAM-2
Cc1cccc(/C=C2/Sc3ccc(C(=O)N4CCOCC4)cc3NC2=O)c1	0.3	-4.4	-29.4	1.9	-3.0
CCc1cccc(NC(=O)Cn2c(=O)n(-c3cccc(Cl)c3)c(=O)c3c2c2cc(C)ccc2n3C)c1	x	x	x	21.2	x
Cc1c(O)c(CN2CCCCC2)cc2c1oc(=O)c1ccccc12	-1.4	-2.3	65.9*	-13.4	-51.7
CCOC(=O)c1cc(C(C)(C)C)nc(SC)c1C#N	-0.7	-6.3	-17.0	7.4	-15.5
CC(C)NS(=O)(=O)c1ccc(OCC(N)=O)c(Cl)c1	0.1	-1.5	33.6*	6.0	-11.0
CCOC(=O)N1CCN(C(=O)c2ccc(Cn3c(=S)[nH]c4cc(OCC)c(OCC)cc4c3=O)cc2)CC1	-0.3	3.5	13.6	15.1	-18.0
C=CCN(c1ccccc1OC)S(=O)(=O)c1cccc(C(=O)NCC(c2ccc(OC)cc2)N2CCCC2)c1 (stereo unspecified)	x	-1.2	x	x	-29.1
COc1ccc(N2CCN(CCCNC(=O)Cn3c(=O)c4cccn4c4cccnc43)CC2)cc1	7.7	1.2	-16.9	-23.0	-10.3
Cc1ccc(C)c(Cn2nc3c4ccccc4n(Cc4ccccc4)cc-3c2=O)c1	-0.3	-3.7	30.4*	5.1	-5.9
CCCCCOc1ccccc1Cn1c(=O)oc2ccc(C)cc21	1.7	x	x	-8.2	x
Cc1ccc(Nc2ccccc2)cc1	-0.5	-2.3	40.5*	1.7	-14.2
COc1ccc(CCNS(=O)(=O)c2cc3c4c(c2)C(C)C(=O)N4CCC3)cc1OC (stereo unspecified)	-0.4	-3.2	-10.7	-6.5	-4.4
COc1cc2[nH]cc(C(=O)NCc3ccccc3)c(=O)c2cc1OC	0.9	4.6	10.0	14.5	-3.6
C=CCOc1ccccc1CNCCCN1CCOCC1	-0.2	-1.2	-5.1	37.5*	-12.3
COC(=O)c1ccc(NC(=S)N(Cc2cccnc2)Cc2ccco2)cc1	0.0	7.3	-4.8	12.2	6.1
CCCn1nc(C(=O)Nc2ccc3nc(N4CCOCC4)sc3c2)ccc1=O	0.9	7.6	-6.7	11.4	0.4
O=C(Nc1cccc(Cl)c1)Nc1ccccc1OCc1cc(=O)n2ccccc2n1	0.2	x	x	10.3	x
CC(=O)Nc1ccc(OCC(O)CN2CCN(S(=O)(=O)c3ccc(NC(C)=O)cc3)CC2)cc1 (stereo unspecified)	-0.9	-2.4	12.0	-5.6	-3.0
CCc1c(C)sc2c1CCN(C(=O)Nc1ccccc1Cl)C2c1ccc(OC)cc1 (stereo unspecified)	-1.2	x	x	-0.3	x
CCN(CC(=O)Nc1cc(Cl)ccc1C)C(=O)C1CC1	0.2	-0.8	55.7*	7.0	-3.0
CCOC(=O)c1c(C)oc2c1c(CN1CCN(CCO)CC1)c(O)c1ccccc12	0.0	6.3	-9.8	6.7	21.5
CCn1c(C)nc2cc(C(=O)N/N=C/c3ccc(O)c(O)c3O)ccc21	31.8*	0.5	-5.6	-6.9	15.6
CCN(CC)S(=O)(=O)c1cccc(C(=O)N/N=C2\CCCC(=O)C2)c1	4.1	-7.0	16.8	-3.0	-8.6
COc1ccc(S(=O)(=O)N2CCN(C(=O)c3oc4ccccc4c3C)CC2)cc1	0.6	-0.7	-7.4	-6.5	-4.0
Cc1ccc(-c2cc(NC(=O)COc3ccc(Cl)cc3C)on2)cc1	0.7	x	x	-8.5	x
O=[N+]([O-])c1ccccc1OCCCN1CCc2ccccc2C1	0.1	4.7	74.8*	-9.4	-26.4
COc1ccc(-c2c(C)[nH]n3c(=O)c(Cc4ccccc4)c(C)nc23)cc1OC	-1.2	0.3	34.9*	-29.3	-18.3
N#CCSc1ncccc1-c1nc2ccccc2[nH]1	0.8	-1.4	14.0	36.7*	-4.0

Bioassay records (PubChem)
